Results from PubChem BioAssay AID1009 (NMMLSC, 2008).
In all, about 190,000 compounds went through this assay and about 200 (0.11%) were called active. The list comes from a sample in which actives are over-represented; it also holds similar structures and randomly drawn compounds. Unmarked numbers belong to inactive results. No stated cut-off is given here; in the data, active means inhibition above about 40%.

What follows are compounds tested against Induced myeloid leukemia cell differentiation protein Mcl-1 (Homo sapiens) (UniProt Q07820) (assay: Mcl-1/Bim interaction disruptors – biochemical, bead-based flow cytometry, multiplex, primary screen (AID 1009;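 further: 0% = no compound tracer wells and 100% = peptide blocker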)). Settings: Bim peptide-Mcl-1 binding, at 10 µM, hits give high values.
Chain of Induced myeloid leukemia cell differentiation protein Mcl-1 (Homo sapiens) (Q07820 whole entry, looked up): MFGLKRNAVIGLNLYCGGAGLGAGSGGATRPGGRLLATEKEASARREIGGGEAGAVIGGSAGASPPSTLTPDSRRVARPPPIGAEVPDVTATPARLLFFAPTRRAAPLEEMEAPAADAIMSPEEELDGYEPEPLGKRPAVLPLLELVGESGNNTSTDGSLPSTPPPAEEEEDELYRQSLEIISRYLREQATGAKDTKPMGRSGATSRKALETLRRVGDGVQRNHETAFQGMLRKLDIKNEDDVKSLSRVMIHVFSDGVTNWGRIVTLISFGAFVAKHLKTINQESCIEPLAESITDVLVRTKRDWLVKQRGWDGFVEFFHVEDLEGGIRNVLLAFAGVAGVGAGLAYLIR

SMILES	inhibition
COc1ccc([N+](=O)[O-])cc1NC(=O)CC1SC(=Nc2cccc(C)c2C)N(/N=C(\C)c2ccc(C)cc2)C1=O (configuration not stated)	-1%
Cc1ccc2c(c1)C1CN(C)CCC1N2C(=S)Nc1ccc(OC(F)F)cc1 (configuration not stated)	-1%
CC(C(=O)NCC1CCCCC1)N(C)Cc1cccc(Cl)c1 (configuration not stated)	-1%
O=C(N/N=C/c1ccco1)c1ccc(NC(=O)C2CC2)cc1	-2%
Cc1ccc(S(=O)(=O)N2CCN(C(=O)c3cccs3)CC2)cc1	-5%
Cc1ccc(S(=O)(=O)NCC(=O)OCC(=O)N2CCc3ccccc32)cc1	-6%
Cc1ccc2c(CC(=O)NCc3cccs3)coc2c1	-3%
N#C/C(=C\c1ccc(-c2cccc([N+](=O)[O-])c2)o1)C(=O)NCCN1CCOCC1	0%
CCN(CC)c1ccc(C(=O)N/N=C(\C)c2cccc(OC)c2)cc1	1%
CCCN=C1NC(=O)C(CC(=O)NCCc2ccc(OC)c(OC)c2)S1 (configuration not stated)	-11%
Cc1cc(C)nc(Nc2ncn[nH]2)n1	1%
CC1CCCC(NC(=O)c2cccc(N3CCCC3=O)c2)C1C (configuration not stated)	1%
Cc1nc2ccccc2c(C)c1C(=O)c1ccc(F)cc1	0%
CCCNC(=O)OC[C@H]1O[C@H](CCO/N=C/[C@@H](NS(=O)(=O)c2ccc(C)cc2)[C@H](C)/C=C/CC(=O)OC)C=C[C@@H]1Oc1ccc(OC)cc1	-2%
COc1cccc(CNC(=O)c2n[nH]c3ccccc23)c1	0%
Cc1[nH]c2ccccc2c1SCC(=O)Nc1nccs1	-1%
COc1ccc(-n2c(C)cc(C(=O)COC(=O)c3cc(OC)c(OC)cc3NC(=O)c3cccs3)c2C)cc1	-5%
Nc1[nH][nH]c(=O)c1N=Nc1ccc2c(c1)OCO2	0%
O=C(/C=C/c1ccc(Cl)cc1)N1CCN(c2ccccc2[N+](=O)[O-])CC1	-1%
COc1cccc(NC(=S)C(C#N)=C2N(C)c3ccccc3N2C)c1	-1%
CN1CCN(CCNC(=O)Nc2ccc([N+](=O)[O-])cc2)CC1	-3%
O=c1cc(CO)oc(C(Nc2cccc([N+](=O)[O-])c2)c2ccccn2)c1O (configuration not stated)	-4%
COc1cc(C(O)c2nc3ccccc3n2C)cc(OC)c1OC (configuration not stated)	0%
COc1ccc(S(=O)(=O)NC(C)C)cc1C(=O)NC1CCCCC1	-1%
O=C(Nc1nnc(-c2ccco2)o1)c1ccc(S(=O)(=O)N2CCOCC2)cc1	0%

SMILES	inhibition
CC/C(=N\NC(=S)NC(C)C)c1ccc(OC(F)F)cc1	-2%
Cc1cc(C)c(C(N)=O)c(Cl)n1	0%
CCOc1cc(CNCc2ccccn2)ccc1OCC(=O)NC(C)(C)C	-5%
O=C(Nc1ccc(F)cc1)C1CCN(C(=O)c2ccc([N+](=O)[O-])cc2)CC1	0%
C=CCN(Cc1nc(-c2cc(OC)c3c(c2)OCO3)oc1C)C1CCS(=O)(=O)C1 (configuration not stated)	-1%
CCCCC(CC)CNC(=O)C(=O)C1C(=O)Nc2ccccc21 (configuration not stated)	-2%
COCC1CCCN(Cc2cn[nH]c2-c2cc3ccccc3o2)C1 (configuration not stated)	-3%
Cc1ccc(S(=O)(=O)NCCC(c2ccccc2)c2ccccc2)cc1C(=O)O	1%
Cc1c(Cc2ccccc2)c(=O)oc2cc(OCC(N)=O)ccc12	0%
CC(=O)c1ccccc1NC(=O)CC1(CC(=O)O)CCCCC1	0%
COc1cc(C2OC(c3cc(OC)c(OC)c(OC)c3)C(C)C2C)cc(OC)c1OC (configuration not stated)	0%
COc1ccc(C(=O)NC2(C(F)(F)F)NC(=O)N(CCCc3ccccc3)C2=O)c(OC)c1OC (configuration not stated)	-3%
COc1ccc(NC(=S)Nc2ccc(S(N)(=O)=O)cc2)c(C)c1	-2%
CC(CO)NCC12CC3CC(CC(C3)C1)C2 (configuration not stated)	0%
Cc1ccccc1NC(=O)Cn1c(=O)n(CC2CCCO2)c(=O)c2ccccc21 (configuration not stated)	-1%
CCC(=O)NCc1cc(-c2nn(C)c(=O)c3ccccc23)ccc1OC	-1%
CCC1(CC)NC(=O)N(Cc2nc3ccccc3s2)C1=O	-2%
O=C(COC(=O)Cn1cnc2ccccc2c1=O)NCC12CC3CC(CC(C3)C1)C2	-4%
Cc1ccc(C(=O)O)cc1N1C(=O)CCCC1=O	0%
CCO[C@H]1OC(C(=O)N2CCOCC2)=C[C@@H](c2ccc3c(c2)OCO3)[C@@H]1CCCO	-2%
O=C(CCN1C(=O)/C(=C/c2cccs2)SC1=S)NNC(=O)c1cccc(O)c1	0%
O=C(NCCCN1CCOCC1)c1ccc(N2CCCC2)c([N+](=O)[O-])c1	0%
O=C(/C=C/c1ccccc1)Oc1coc(CSc2ncccn2)cc1=O	0%
Cc1ccc(S(=O)(=O)N(C)CC(=O)N2CCc3ccccc32)cc1	41% (active)
O=C(c1ccc(F)cc1)N1CCC(n2nnc3ccccc32)CC1	-2%

SMILES	inhibition
Cc1ccc(-c2ccc(/C=N/NC(=O)CN3CCOCC3)o2)cc1[N+](=O)[O-]	-1%
O=C(O)c1ccc2c3c(cccc13)C(=O)N(OS(=O)(=O)c1ccccc1)C2=O	1%
CC(=O)Nc1ccc(-c2csc(NC=C3C(=O)OC(C)(C)OC3=O)n2)cc1	-8%
O=C(/C=C/c1ccc([N+](=O)[O-])cc1)NCCSCc1ccco1	-5%
COc1ccc(C(=O)C2CCCN(Cc3cccn3-c3ccccn3)C2)c(C)c1 (configuration not stated)	0%
COc1ccc(N2CCN(C(=O)C3CCN(S(=O)(=O)c4ccc(C)cc4)CC3)CC2)cc1	0%
COCCNC(=O)COc1ccccc1C	2%
CC(=O)N1CCN(S(=O)(=O)c2c(F)cc(F)c(Cl)c2F)CC1	-1%
COc1ccc(N(CC(=O)Nc2ccc(C)cc2C)S(=O)(=O)c2ccccc2[N+](=O)[O-])c(OC)c1	4%
O=[N+]([O-])c1ccc(F)cc1Oc1nc(-c2cccnc2)nc2ccccc12	4%
N#CCOc1ccc(C2=NO[C@@H]3[C@@H]4C[C@@H]([C@H]5C(=O)N(c6ccc7c(c6)OCO7)C(=O)[C@@H]45)[C@H]23)cc1	-7%
CCCc1nc2c([nH]1)C(c1cccnc1)C(C#N)=C(N)O2 (configuration not stated)	-3%
Cc1ccc(CN2CCN(Cc3ccccc3-c3ccco3)CC2CCO)o1 (configuration not stated)	-1%
CC(C)N(C)C(=O)CCc1nnc(CCc2c[nH]c3ccccc23)o1	-3%
COc1ccc(Cl)cc1N(CC(=O)N/N=C/c1ccc(OCC(N)=O)cc1)S(C)(=O)=O	1%
Cc1ccc2nc(C)cc(N/N=C/c3ccc(F)cc3)c2c1	0%
CCN1CCN(C(=O)CN(C)S(=O)(=O)c2ccc3ccccc3c2)CC1	0%
COc1ccc(Cl)cc1NC(=O)COC(=O)C(CC(C)C)N1C(=O)C2CC=CCC2C1=O (configuration not stated)	-1%
CC(=O)Nc1ccc(NC(=S)NC(=O)c2ccc([N+](=O)[O-])c(C)c2)cc1	2%
CCCCn1nc(C(=O)OCC(=O)Nc2sccc2C(N)=O)c2ccccc2c1=O	-1%
COc1ccc2oc(=O)c(C(=O)N3CCCC3)cc2c1	3%
COc1ccnc(Oc2ccccc2)c1-c1ncn[nH]1	-2%
COC(=O)c1cc(NC(=O)c2cccnc2)ccc1N1CCOCC1	-2%
Cc1n[nH]c(=O)nc1N/N=C/c1cccs1	-1%
COC(=O)CNC(=O)c1ccc(OC2CCN(C(=O)C3CC3)CC2)cc1	-2%

SMILES	inhibition
Cc1c(C(=O)NC(=S)NCc2cccnc2)oc2ccccc12	0%
Cc1ccc(Cl)c(NC(=O)CN2CCN(C=O)CC2)c1	0%
COc1ccc(C(=O)N2CCC(C(=O)Nc3ccc(C)cc3)CC2)cc1	-3%
CCOC(=O)c1cc2c(nc1NC(=S)Nc1ccccc1)CC(C)(CC)OC2 (configuration not stated)	-5%
NS(=O)(=O)c1ccc(NC(=O)COC(=O)c2ccco2)cc1	1%
COc1cccc(NC(=O)COC(=O)CCOc2ccccc2OC)c1	0%
COc1ccc(CC2(CO)CCN(Cc3cnn(C)c3)CC2)cc1	8%
Cc1ccc2[nH]cc(CCCN3C(=O)c4ccccc4C3=O)c2c1	-3%
O=C(N/N=C/c1cc([N+](=O)[O-])ccc1O)/C(=C\c1cccs1)NC(=O)c1ccccc1	0%
CC1(C)CC(=O)C(CC(=O)N2CCC(Cc3ccccc3)CC2)C(=O)C1	1%
CC(=O)Nc1ccc(S(=O)(=O)N(C)c2ccc(OCC(=O)OCC(=O)N3CCCCC3)cc2)cc1	-2%
O=C(Nc1ccc2oc(-c3ccccc3F)nc2c1)c1ccco1	-3%
CC(=O)N1CCN(S(=O)(=O)c2ccc(C)c([N+](=O)[O-])c2)C1C(C)C (configuration not stated)	0%
O=C(O)c1cccc(NC(=S)N/N=C/c2c[nH]c3ccccc23)c1	-3%
O=C(Cn1c2[n+](c3ccc(C(F)(F)F)cc31)CCCCC2)Nc1c(F)cccc1F	2%
O=C(CCN1C(=O)c2ccncc2C1=O)Nc1cc(F)ccc1F	0%
CN1CCN(CC#CCC2(O)c3ccccc3-c3ccccc32)CC1	-1%
Cc1[nH]c2ccccc2c1/C=C(/C#N)C(=O)NC(C)C	0%
Cc1ccc(S(=O)(=O)NC(=O)COc2ccccc2C)cc1	51% (active)
Cc1ccc(S(=O)(=O)N(C)CC(=O)OCC(=O)N2CC(=O)Nc3ccccc32)cc1	1%
Cn1c(CCC(=O)OCC(=O)NCc2ccccc2Cl)nc(=O)c2ccccc21	-2%
Cc1nn(CC(=O)NCc2ccccn2)c(C)c1[N+](=O)[O-]	0%
